The record followed here is PubChem BioAssay AID2685 (National Center for Advancing Translational Sciences (NCATS), 2010).

Structures are written as SMILES. Screen size: about 320,000 compounds; about 2,100 (0.66%) were called active. Roughly 53% stayed inconclusive and do not appear here. The call rests on the fitted dose curve; in most records, active means well fitted inhibition curve with a large enough effect in the signal ratio, with a control signal flat (not every such curve was filed as active); inconclusive means small, poorly fitted or top-dose-only effect, or effect the other way, or a change in a side signal; inactive means flat fitted curve, though single readings scatter; the % refers to the signal ratio. Many of the other results were omitted from the sample, so actives are more common in it than they were.
Potency means the concentration at half of the fitted maximal effect.

The test can be described thus: qHTS Assay for Lipid Storage Modulators in Drosophila S3 Cells.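 On cell number change: cells counted by Cell Tracker Red CMTPX staining in the red channel.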 On lipid storage change, negative = inhibition: on the % scale 0 is the no-effect control and ±100 the full control effect. Conditions: BODIPY lipid droplet fluorescence, 18-24 h, cells fed with added oleic acid; cell number change: measured here: cell count max response; series mostly up to 46.1 µM; lipid storage change, negative = inhibition: at the top concentration. The procedure, abridged: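 Laser-scanning cytometry quantifies lipid droplet accumulation (500–530 nm total intensity; droplet/cell object ratio) in oleic acid-fed (400 uM added) Drosophila S3 cells treated with a concentration series. 20 uM Triacsin C defined 100% inhibition.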
`Cc1ccc(S(=O)(=O)N2CCOCC2)cc1NC(=O)COC(=O)c1cnc(Cl)c(Cl)c1`: the “lipid storage change, negative = inhibition” value is 15.2% (inactive) and the cell number change stood at 24.4%.

As to `CCO[C@@H]1OC(C(=O)N2CCN(Cc3ccccc3)CC2)=C[C@H](C2CC2)[C@H]1CCCO`, the “lipid storage change, negative = inhibition” value is -11.3% (inactive) and the cell number change is 7.31%. Regarding `Cc1ccc(-c2nnnn2C2C/C(=N\NC(N)=S)C3OCC2O3)cc1` (stereo not given), the “lipid storage change, negative = inhibition” value is -15.2% (inactive) and the cell number change was -15.7%. With `CCCNc1nc2c(c(=O)n(C)c(=O)n2C)n1CCCc1ccccc1`, the “lipid storage change, negative = inhibition” value was -32.8% (inactive) and the cell number change was -29.8%.

In the case of `COC(=O)c1ccccc1CSc1nsc(C)c1C#N`, the Potency was 9.2 µM (active) and the cell number change was 26.2%.

As to `O=c1c(Cl)c2oc3ccccc3nc-2c2ccccc12`, the Potency was 11.6 µM (active) and the cell number change was 13.2%. Turning to `Cc1cc(NC(=O)CSc2ncnc3sc(C)c(C)c23)no1`, the compound was classed as inactive. Regarding `CCOC(=O)N1CCN(C(=O)c2ccc3c(=O)n(CCOC)c(=O)[nH]c3c2)CC1`, the “lipid storage change, negative = inhibition” value was 4.87% (inactive) and the cell number change was 1.58%.

With `Cc1ccc(-n2c(C)cc(/C=N/NC(=O)c3ccncc3)c2C)cc1C`, the call was inactive.

For the compound `CC(=O)c1c(C)[nH]c(C(=O)Nc2nc(C)cs2)c1C`, the result was inactive and the cell number change is -7.81%. With `COc1ccc(C(C)=O)cc1COC(=O)c1cc2ccccc2cc1O`, the Potency is 20.6 µM (active) and the cell number change is -9.52%.

With `CCOc1nc(-c2ccccc2)ccc1-c1noc(-c2ccco2)n1`, the “lipid storage change, negative = inhibition” value is 4.86% (inactive) and the cell number change was -9.76%. As to `CC1(C(=O)NCc2ccc(Cl)c(Cl)c2)Oc2cccnc2NC1=O` (stereo not given), the “lipid storage change, negative = inhibition” value is 25.5% (inactive). `COc1ccc(S(=O)(=O)N2CCOCC2)cc1NC(=O)CSc1nnc2c(n1)[nH]c1ccccc12`: the “lipid storage change, negative = inhibition” value was -9.37% (inactive) and the cell number change was -0.0197%. On to `S=C1NCN(C2CCCCC2)CN1Cc1ccccc1`, for which the “lipid storage change, negative = inhibition” value is 5.67% (inactive) and the cell number change was 2.76%. With `O=C(CN1CCN(Cc2ccccc2Cl)CC1)N/N=C/c1cccs1`, the “lipid storage change, negative = inhibition” value was 0.0195% (inactive) and the cell number change was 19.5%.

On to `CCSc1nnc2nc3[nH]c4c(C)cccc4c3nn12`, for which the “lipid storage change, negative = inhibition” value is 3.26% (inactive) and the cell number change stood at 0.802%. Turning to `Cc1ccc(-c2cc([C@H]3[C@H]4C=CC[C@@H](C)[C@@H]4C(=O)N3Cc3ccccc3)ccc2F)cc1`, the “lipid storage change, negative = inhibition” value was 8.48% (inactive) and the cell number change is -1.15%. As for `CC(C)NC(=O)c1cc(-n2cnnc2)ccc1Cl`, the Potency was 25.9 µM (active) and the cell number change is -14.2%. As to `Cc1cc(=O)oc2cc(OC(C)C(=O)NCCCn3ccnc3)ccc12` (stereo not given), the compound was called inactive and the cell number change worked out at 5.93%. As to `Cc1cc(=O)oc2cc(OCc3ccc(C(=O)OCC(=O)NC4CCS(=O)(=O)C4)cc3)ccc12` (stereo not given), the “lipid storage change, negative = inhibition” value was 6.62% (inactive) and the cell number change was found to be 8.28%.

As to `COc1ccc(NC(=O)COC(=O)c2c3c(nc4ccccc24)CCCC3)cc1`, the “lipid storage change, negative = inhibition” value is -1.44% (inactive) and the cell number change came to -10.5%.

With `C=CCn1c(C)cc(C(=O)COC(=O)c2ccc(N)c([N+](=O)[O-])c2)c1C`, the result was inactive and the cell number change is 5.39%.

For the compound `Cc1oc(-c2ccoc2)nc1CN(Cc1ccccc1)CC1CC1`, the “lipid storage change, negative = inhibition” value was 0.435% (inactive) and the cell number change is 1.56%.

Take `CN1C(=S)SC(C)(C)C1NO` (stereo not given): the “lipid storage change, negative = inhibition” value was 5.34% (inactive) and the cell number change turned out to be 1.23%.

For the compound `COc1ccc(C(=O)NCCOc2cccc(OC)c2)cc1`, the “lipid storage change, negative = inhibition” value was 14.8% (inactive) and the cell number change is 26.7%.

As to `Cc1ccc(C(=O)/C=C/N(C)C)o1`, the “lipid storage change, negative = inhibition” value is -9.3% (inactive) and the cell number change was -4.62%. On to `CN=C1S/C(=C\c2ccc(Sc3ccc(Cl)cc3)o2)C(=O)N1C`, for which the “lipid storage change, negative = inhibition” value was 13.4% (inactive).

In the case of `COc1ccc(CCC(=O)OCC(=O)Nc2ccccc2)cc1`, the compound was called inactive and the cell number change turned out to be 3.15%. In the case of `CCn1c(=O)cc(OCC(=O)Nc2ccc(C)cn2)c2ccccc21`, the “lipid storage change, negative = inhibition” value was 23.2% (inactive) and the cell number change amounted to 8%.

As to `Cc1ccc(CS(=O)(=O)CCC(=O)NCc2ccc(F)cc2)cc1`, the “lipid storage change, negative = inhibition” value is 0.549% (inactive) and the cell number change amounted to 22.6%. For `Cc1ccc(S(=O)(=O)c2cc3c(=O)n4cccc(C)c4nc3n(CC3CCCO3)c2=N)cc1C` (stereo not given), the “lipid storage change, negative = inhibition” value is 13.5% (inactive) and the cell number change is 7.15%. With `CCOC(=O)C1CCCN(CCC(=O)Nc2ccc(Br)c(C)c2)C1` (stereo not given), the Potency was 18.4 µM (active) and the cell number change is 4.56%. As for `CC(=O)c1ccc(N2CCN(C(=O)Nc3ccc(F)cc3F)CC2)cc1`, the “lipid storage change, negative = inhibition” value was 1.35% (inactive) and the cell number change came to 18.2%. As for `COc1c(Cl)cnn(-c2ccccc2)c1=O`, the “lipid storage change, negative = inhibition” value was 5.58% (inactive) and the cell number change was -2.85%. With `CC(C(=O)Nc1cc(C(F)(F)F)ccc1N1CCOCC1)N1C(=O)C2CC=CCC2C1=O` (stereo not given), the Potency was 1.46 µM (active) and the cell number change is -1.98%. Regarding `CCOc1ccc(C(C)NC(=O)c2cc(=O)[nH]c3ccccc23)cc1OCC` (stereo not given), the Potency was 0.0021 µM (active) and the cell number change was 6.31%. Take `O=C1CN(C(=O)c2ccccc2F)C(c2ccc(F)cc2)c2cc(Br)ccc2N1` (stereo not given): the compound was called inactive and the cell number change was -12.8%. In the case of `CCOC(=O)c1cc(NC(=O)CN2CCCC2)cc(C(=O)OCC)c1`, the Potency was 2.31 µM (active) and the cell number change worked out at -1.35%.

As to `NS(=O)(=O)c1ccc(NC(=S)NC(=O)c2cccs2)cc1`, the “lipid storage change, negative = inhibition” value is -5.53% (inactive) and the cell number change was -5.36%. As to `Cc1ccc(S(=O)(=O)N(C)c2nc3ccccc3[nH]c2=S)cc1`, the “lipid storage change, negative = inhibition” value was -4.12% (inactive) and the cell number change was 4.96%.

As for `O=C1C(=O)N(CCN2CCOCC2)C(c2ccccn2)/C1=C(/O)c1ccc(Cl)cc1` (stereo not given), the “lipid storage change, negative = inhibition” value is 4.03% (inactive) and the cell number change is 8.56%.

Take `O=C(O)/C=C/C(=O)NCc1ccccn1`: the “lipid storage change, negative = inhibition” value is -9.56% (inactive) and the cell number change is -7.29%. Take `Cc1cccc(-n2ncc3c2CCCC3NC(=O)CCN2CCCCO2)c1C` (stereo not given): the compound was called inactive and the cell number change came to -4.74%. As for `COc1ccccc1-c1nc(S(=O)(=O)c2ccccc2)c(N2CCOCC2)o1`, the “lipid storage change, negative = inhibition” value is -22.5% (inactive) and the cell number change is 5.82%. In the case of `CCC(C)NC(=O)C(=O)NCc1ccccn1` (stereo not given), the “lipid storage change, negative = inhibition” value is 1.01% (inactive) and the cell number change was 4.8%. On to `C[N+]1(CCCCSc2ccc(O)cc2)CCCCC1`, for which the Potency was 4.61 µM (active) and the cell number change was -4.93%.
